The values below come from ChEMBL document CHEMBL2218924, “A broad activity screen in support of a chemogenomic map for kinase signalling research and drug discovery” (Biochem J, 2013).

Assay [1] has as its target T1, Serine/threonine-protein kinase BRSK1 (Homo sapiens) (UniProt Q8TDC3).
T1 sequence (whole entry): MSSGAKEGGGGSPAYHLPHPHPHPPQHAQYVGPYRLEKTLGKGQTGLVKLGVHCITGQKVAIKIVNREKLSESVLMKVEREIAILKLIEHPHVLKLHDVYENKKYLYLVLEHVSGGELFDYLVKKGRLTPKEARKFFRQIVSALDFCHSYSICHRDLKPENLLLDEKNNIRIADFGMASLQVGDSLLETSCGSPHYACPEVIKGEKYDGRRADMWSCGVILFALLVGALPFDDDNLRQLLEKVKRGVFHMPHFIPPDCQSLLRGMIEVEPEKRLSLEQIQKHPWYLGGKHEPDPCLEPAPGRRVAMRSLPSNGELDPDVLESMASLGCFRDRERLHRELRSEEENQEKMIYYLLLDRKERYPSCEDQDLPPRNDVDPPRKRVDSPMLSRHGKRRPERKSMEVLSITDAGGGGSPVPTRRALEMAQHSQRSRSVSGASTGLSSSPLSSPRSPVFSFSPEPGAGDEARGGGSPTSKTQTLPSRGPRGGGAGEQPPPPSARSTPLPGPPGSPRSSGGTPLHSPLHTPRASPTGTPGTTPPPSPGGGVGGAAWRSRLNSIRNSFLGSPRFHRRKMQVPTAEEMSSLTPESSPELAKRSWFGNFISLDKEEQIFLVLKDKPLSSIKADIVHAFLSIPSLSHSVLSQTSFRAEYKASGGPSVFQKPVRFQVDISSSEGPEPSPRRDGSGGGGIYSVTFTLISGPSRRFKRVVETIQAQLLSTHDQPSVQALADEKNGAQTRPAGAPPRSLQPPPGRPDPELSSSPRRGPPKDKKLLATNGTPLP
The following applies: at 1 µM.

In assay [2] the target is T1, Serine/threonine-protein kinase BRSK1 (Homo sapiens). The following applies: at 10 µM.
In assay [3] the target is T2, Serine/threonine-protein kinase BRSK2 (Homo sapiens) (UniProt Q8IWQ3).
T2 sequence (whole entry): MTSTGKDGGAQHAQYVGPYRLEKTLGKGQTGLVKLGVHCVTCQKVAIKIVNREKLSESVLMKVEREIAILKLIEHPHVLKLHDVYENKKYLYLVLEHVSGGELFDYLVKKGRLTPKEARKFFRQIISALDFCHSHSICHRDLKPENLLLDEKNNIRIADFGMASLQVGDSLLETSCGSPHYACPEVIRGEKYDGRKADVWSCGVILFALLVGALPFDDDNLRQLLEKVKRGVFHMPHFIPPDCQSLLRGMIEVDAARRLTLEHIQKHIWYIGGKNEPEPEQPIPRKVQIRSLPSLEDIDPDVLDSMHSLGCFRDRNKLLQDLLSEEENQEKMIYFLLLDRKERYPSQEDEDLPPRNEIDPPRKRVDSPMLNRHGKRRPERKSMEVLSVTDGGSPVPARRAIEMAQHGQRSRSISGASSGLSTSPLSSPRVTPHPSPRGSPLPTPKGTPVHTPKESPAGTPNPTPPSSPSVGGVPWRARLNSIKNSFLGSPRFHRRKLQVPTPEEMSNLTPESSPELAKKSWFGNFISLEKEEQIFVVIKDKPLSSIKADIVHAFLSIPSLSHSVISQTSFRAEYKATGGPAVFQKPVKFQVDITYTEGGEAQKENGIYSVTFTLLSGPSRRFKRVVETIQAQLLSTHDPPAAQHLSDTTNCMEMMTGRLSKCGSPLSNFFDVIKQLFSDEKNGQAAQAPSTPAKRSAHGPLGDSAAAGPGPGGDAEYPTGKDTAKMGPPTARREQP
The note with it: at 1 µM.

Assay [4] addresses T2, Serine/threonine-protein kinase BRSK2 (Homo sapiens). The following applies: at 10 µM.
For assay [5], the target named is T3, Cyclin-dependent kinase 1/cyclin B1 (Homo sapiens) (UniProt P06493+P14635). The note with it: at 1 µM.
T3 sequence (P06493 whole entry, looked up): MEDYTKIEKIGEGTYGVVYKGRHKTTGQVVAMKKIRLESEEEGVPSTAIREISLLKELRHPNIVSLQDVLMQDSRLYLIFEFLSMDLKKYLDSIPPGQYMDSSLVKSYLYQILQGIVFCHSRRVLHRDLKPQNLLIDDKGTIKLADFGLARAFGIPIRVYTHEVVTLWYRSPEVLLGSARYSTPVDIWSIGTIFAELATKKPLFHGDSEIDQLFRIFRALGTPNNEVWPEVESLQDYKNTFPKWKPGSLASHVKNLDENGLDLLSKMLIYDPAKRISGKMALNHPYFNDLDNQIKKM
T3 sequence (P14635 whole entry, looked up): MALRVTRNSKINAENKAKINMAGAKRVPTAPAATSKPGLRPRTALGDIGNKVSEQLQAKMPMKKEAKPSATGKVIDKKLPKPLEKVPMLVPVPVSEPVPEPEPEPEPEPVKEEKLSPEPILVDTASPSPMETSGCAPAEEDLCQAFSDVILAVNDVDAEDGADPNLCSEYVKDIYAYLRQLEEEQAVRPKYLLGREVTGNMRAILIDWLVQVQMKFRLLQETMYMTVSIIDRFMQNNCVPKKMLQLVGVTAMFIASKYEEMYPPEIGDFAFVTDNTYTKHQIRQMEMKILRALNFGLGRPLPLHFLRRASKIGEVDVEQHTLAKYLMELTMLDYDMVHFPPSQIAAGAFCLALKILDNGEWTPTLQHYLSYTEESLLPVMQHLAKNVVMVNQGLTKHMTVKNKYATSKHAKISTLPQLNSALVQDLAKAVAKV
The target of assay [6] is T3, Cyclin-dependent kinase 1/cyclin B1 (Homo sapiens). The following applies: at 10 µM.
In assay [7] the target is T4, Cyclin-dependent kinase 2/cyclin A (Homo sapiens) (UniProt P24941+P20248+P78396). The following applies: at 10 µM.
Assay [8] concerns the target T5, Cyclin-dependent kinase 2/cyclin E (Homo sapiens) (UniProt P24864+P24941+O96020). The following applies: at 1 µM.
Assay [9] has as its target T5, Cyclin-dependent kinase 2/cyclin E (Homo sapiens). The note with it: at 10 µM.
Assay [10] concerns the target T6, CDK3/cyclin E (Homo sapiens) (UniProt P24864+O96020+Q00526). The note with it: at 1 µM.
Assay [11] addresses T6, CDK3/cyclin E (Homo sapiens). The note with it: at 10 µM.
In assay [12] the target is T7, Cyclin-dependent kinase 5/CDK5 activator 1 (Homo sapiens) (UniProt Q00535+Q15078). The following applies: at 1 µM.
T7 sequence (Q00535 whole entry): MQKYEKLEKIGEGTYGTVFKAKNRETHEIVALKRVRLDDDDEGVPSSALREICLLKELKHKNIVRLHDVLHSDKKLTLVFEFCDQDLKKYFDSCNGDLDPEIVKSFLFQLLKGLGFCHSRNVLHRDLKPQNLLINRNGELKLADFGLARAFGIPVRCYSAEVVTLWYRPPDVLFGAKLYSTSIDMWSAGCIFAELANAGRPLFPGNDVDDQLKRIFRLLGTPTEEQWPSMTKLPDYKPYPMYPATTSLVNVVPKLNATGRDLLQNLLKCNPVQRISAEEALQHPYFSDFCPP
T7 sequence (Q15078 99-307 partner limits assumed): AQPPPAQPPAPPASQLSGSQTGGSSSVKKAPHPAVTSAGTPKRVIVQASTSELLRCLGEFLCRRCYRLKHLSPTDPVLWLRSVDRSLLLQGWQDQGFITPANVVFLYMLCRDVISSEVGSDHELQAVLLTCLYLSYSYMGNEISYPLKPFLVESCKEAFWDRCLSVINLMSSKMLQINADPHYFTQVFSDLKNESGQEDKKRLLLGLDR
For assay [13], the target named is T7, Cyclin-dependent kinase 5/CDK5 activator 1 (Homo sapiens). The following applies: at 10 µM.
Assay [14] shares this target. The following applies: at 1 µM. The source holds these as a separate data set.
The target is the same in assay [15]. The following applies: at 10 µM. This is another data set of the same source.
Assay [16] has as its target T8, CDK6/cyclin D3 (Homo sapiens) (UniProt P30281+Q00534). The note with it: at 1 µM.
In assay [17] the target is T8, CDK6/cyclin D3 (Homo sapiens). The following applies: at 10 µM.
The target of assay [18] is T9, Cyclin-dependent kinase 7/ cyclin H (Homo sapiens) (UniProt P51946+P50613). The following applies: at 1 µM.
The target of assay [19] is T9, Cyclin-dependent kinase 7/ cyclin H (Homo sapiens). The following applies: at 10 µM.
For assay [20], the target named is T4, Cyclin-dependent kinase 2/cyclin A (Homo sapiens). The following applies: at 1 µM.

T6 sequence (O96020 whole entry, looked up): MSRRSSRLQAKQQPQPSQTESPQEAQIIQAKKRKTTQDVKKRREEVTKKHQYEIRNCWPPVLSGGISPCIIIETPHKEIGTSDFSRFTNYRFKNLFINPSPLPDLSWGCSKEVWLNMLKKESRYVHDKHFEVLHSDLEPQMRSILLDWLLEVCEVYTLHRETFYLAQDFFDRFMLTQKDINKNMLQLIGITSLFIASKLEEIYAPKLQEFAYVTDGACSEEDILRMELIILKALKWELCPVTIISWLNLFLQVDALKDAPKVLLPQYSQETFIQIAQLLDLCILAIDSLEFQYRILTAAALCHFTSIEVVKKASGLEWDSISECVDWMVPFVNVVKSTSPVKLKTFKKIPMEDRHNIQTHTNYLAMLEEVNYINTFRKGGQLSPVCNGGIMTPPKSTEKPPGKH
T6 sequence (P24864 whole entry, looked up): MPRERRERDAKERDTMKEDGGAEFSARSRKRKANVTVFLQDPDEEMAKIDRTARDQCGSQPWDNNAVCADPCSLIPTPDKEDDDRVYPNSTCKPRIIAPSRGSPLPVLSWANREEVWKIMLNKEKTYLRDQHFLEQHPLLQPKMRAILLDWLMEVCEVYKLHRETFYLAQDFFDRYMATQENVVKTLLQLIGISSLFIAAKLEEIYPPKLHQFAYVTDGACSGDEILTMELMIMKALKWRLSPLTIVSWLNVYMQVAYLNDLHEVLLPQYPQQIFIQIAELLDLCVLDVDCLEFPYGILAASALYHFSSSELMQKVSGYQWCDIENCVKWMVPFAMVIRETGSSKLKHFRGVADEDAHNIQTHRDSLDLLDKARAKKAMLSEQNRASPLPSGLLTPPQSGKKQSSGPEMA
T6 sequence (Q00526 whole entry, looked up): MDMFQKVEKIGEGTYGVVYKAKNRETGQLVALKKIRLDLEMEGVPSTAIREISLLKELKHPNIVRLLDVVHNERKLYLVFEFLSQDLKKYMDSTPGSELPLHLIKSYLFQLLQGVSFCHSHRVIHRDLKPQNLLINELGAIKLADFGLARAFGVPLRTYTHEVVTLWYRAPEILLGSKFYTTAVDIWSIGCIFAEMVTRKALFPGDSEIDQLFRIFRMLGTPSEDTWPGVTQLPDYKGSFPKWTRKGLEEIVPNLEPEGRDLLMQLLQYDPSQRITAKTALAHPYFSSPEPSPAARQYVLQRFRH

Regarding `O=c1cc(N2CCOCC2)oc2c1ccc1ccccc12`, the residual activity came to 91% in assay [1]; 96% in [2]; 102% in assay [3]; 108% in [4]; 106% in assay [5]; 91% in [6]. Besides, the residual activity in assay [7] turned out to be 87%; in assay [8] it was 95%; in [9], 97%; in assay [10], 102%; in [11], 79%; in assay [12] it was 80%. Besides, the residual activity came to 67% in [13]; 100% in [14]; 81% in assay [15]; 100% in assay [16]; 89% in assay [17]; 86% in assay [18]. Further, the residual activity in assay [19] turned out to be 88%.
With `CN(C)S(=O)(=O)c1ccc2c(c1)/C(=C/c1cc3c([nH]1)CCCC3)C(=O)N2`, the residual activity in [1] was 97%; in [2] it was 75%; in [3], 40%; in assay [4], 50%; in assay [5], 88%; in assay [6], 95%. Also, the residual activity in assay [20] is 87%; in assay [7], 77%; in [8], 96%; in assay [9], 97%; in assay [10], 87%; in assay [11], 83%. In addition, the residual activity was 90% in [12]; 98% in assay [13]; 90% in [14]; 87% in [15]; 96% in [16]; 87% in [17]. Further, the residual activity in [18] came to 25%; in [19], 16%.
`O=C1NC(=O)C(c2cn(CCCO)c3ncccc23)=C1c1cnccn1`: the residual activity was determined as 94% in assay [1]; 84% in assay [2]; 74% in [4]; 72% in [5]; 63% in assay [6]; 84% in assay [20]. Also, the residual activity came out at 59% in [7]; 87% in assay [8]; 64% in assay [9]; 93% in [10]; 70% in assay [11]; 73% in assay [12]. The residual activity in [13] was found to be 51%; in assay [14] it was 90%; in assay [15] it was 61%; in [18] it was 71%; in assay [19] it was 54%.
As for `O=c1c(-c2ccc(F)cc2)c(-c2ccncc2)[nH]n1-c1ccc(Cl)cc1`, the residual activity in [1] came to 100%; in assay [2] it was 59%; in assay [4] it was 76%; in assay [20], 99%; in assay [9], 102%.
`O=C(NC(NC(=S)Nc1ccc(F)c([N+](=O)[O-])c1)C(Cl)(Cl)Cl)C(c1ccccc1)c1ccccc1` (centres undefined): the residual activity stood at 91% in [1]; 63% in [2]; 93% in assay [3]; 73% in [4]; 96% in [7]; 90% in assay [8]. In addition, the residual activity in [9] is 77%; in [10] it was 100%; in assay [11] it was 93%; in assay [12], 98%; in assay [15] it was 83%; in assay [16], 97%. Further, the residual activity in assay [17] worked out at 94%.
On to `Nc1ncnc2c1cnn2-c1ccccc1`, for which the residual activity amounted to 23% in assay [1]; 23% in assay [2]; 97% in assay [3]; 54% in [4]; 125% in assay [20]; 94% in assay [7]. Moreover, the residual activity in assay [8] was determined as 98%; in assay [10] it was 95%; in assay [11], 86%; in assay [14] it was 92%; in assay [15] it was 79%; in assay [16] it was 95%. Further, the residual activity in [17] turned out to be 85%; in assay [18] it was 86%; in assay [19], 88%.
Regarding `CC(C)(C)n1nc(Cc2cccc3ccccc23)c2c(N)ncnc21`, the residual activity in [1] stood at 90%; in [2], 91%; in assay [3] it was 111%; in assay [4], 98%; in assay [5], 106%; in [6], 92%. The residual activity in assay [20] was 130%; in [7] it was 57%; in assay [8] it was 107%; in [9] it was 69%; in assay [10], 86%; in assay [11], 63%. Further, the residual activity was found to be 110% in assay [12]; 82% in [13]; 87% in [14]; 86% in assay [15]; 87% in assay [16]; 97% in assay [17]. For the same compound, the residual activity in assay [18] is 86%; in assay [19] it was 90%.
Consider `N#C/C(=C1/Nc2ccccc2S1)c1ccnc(NCCc2cccnc2)n1`, for which the residual activity stood at 80% in [1]; 45% in assay [2]; 96% in assay [3]; 29% in assay [4]; 81% in assay [20]; 33% in assay [7]. Further, the residual activity is 84% in assay [10]; 44% in assay [11]; 74% in [12]; 54% in [13]; 88% in [14]; 49% in assay [15]. The residual activity in [16] came to 100%; in assay [17], 63%; in [18], 80%; in assay [19], 54%.
Take `CC(C)c1nn(-c2c(Cl)cccc2Cl)c2nc(Cc3ccc(OCCO)cc3)[nH]c(=O)c12`: the residual activity in assay [1] was found to be 70%; in assay [2], 78%; in assay [4], 93%; in assay [5], 3%; in assay [6], 0%; in assay [20] it was 0%. Also, the residual activity in assay [7] was 0%; in assay [8], -1%; in [9] it was -3%; in assay [10], -1%; in [11] it was -1%; in assay [12], 0%. Further, the residual activity in assay [13] is -1%; in [14], -1%; in assay [15], -1%; in assay [16], 43%; in [17], 9%; in [18], 15%. Moreover, the residual activity in [19] is 1%.
On to `NC(=O)Nc1sc(-c2ccc(F)cc2)cc1C(N)=O`, for which the residual activity in assay [1] was 55%; in [2], 15%; in [3] it was 83%; in [4], 18%; in assay [5] it was 100%; in [6], 57%. Besides, the residual activity in assay [20] amounted to 59%; in [7], 21%; in assay [8], 79%; in [9] it was 26%; in assay [10], 73%; in [11] it was 43%. Further, the residual activity in assay [12] turned out to be 70%; in [13], 33%; in assay [14] it was 81%; in [15], 33%; in [16] it was 78%; in assay [17], 33%. In addition, the values for the residual activity in assay [18] and in assay [19] were 87% and 61%, respectively.
Take `COc1ccc(Cl)cc1NC(=O)Nc1cc(C)nc2ccccc12`: the residual activity in assay [1] was 60%; in assay [2], 64%; in assay [3], 77%; in assay [4] it was 100%; in [7], 88%; in assay [10] it was 93%. Besides, the residual activity in assay [11] worked out at 91%; in assay [15], 77%; in assay [16], 95%; in [17] it was 83%; in assay [18], 80%; in assay [19], 90%.
For the compound `O=C(CCCc1ccc(-c2ccccc2F)cc1)Nc1ccc(O)cc1`, the residual activity was 102% in assay [1]; 83% in assay [2]; 107% in [3]; 105% in [4]; 96% in assay [20]; 98% in assay [7]. In addition, the residual activity stood at 101% in [8]; 92% in assay [9]; 102% in assay [10]; 94% in [11]; 104% in assay [12]; 99% in assay [13]. Further, the residual activity was determined as 111% in assay [14]; 99% in assay [15]; 103% in assay [16]; 98% in assay [17]; 98% in [18]; 105% in assay [19].
